Screens as filed in PubChem.
Shown are actives, neighbours in structure and some others; about 7.3% of the full set was active somewhere.
HCMV inh = blocks human cytomegalovirus replication; HFF cells, HCMV-luciferase reporter, 72 h; active compounds read low; activity change, negative = inhibition, % at 57.5 µM; actives 4.5% (n = 410,000); in the data active = activity change below about -60%; inconclusive = no clear call, values can overlap the other calls; inactive = above about -39%
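Two-dose cell screen: HFF monolayers treated with compounds and infected with luciferase-expressing HCMV at 1 PFU/cell, 72 h at 37C, then lysed for luciferase measurement.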
HCV inhibitor = HCV inhibition | Huh7.5.1 HCVcc-Cre infection, luciferase reporter, 44 h | Potency, µM (top dose mostly 41.8 µM), inactives show at the highest dose activity change, negative = inhibition, hits mostly inhibitors | AID 651820 | actives 3.4% (n = 340,000); also: potency is read from the fitted curve at half-maximal effect
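Whole-lifecycle infectious HCVcc-Cre system; cells 1,000/well, compound then virus (~0.5 moi) added 4 h after plating, 44 h culture. Luciferase read 15 sec following 15 min substrate incubation, room temp.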
FMDV inh = blocks foot and mouth disease virus; actives 1.2% (n = 410,000); Potency, µM (titrated, usually from 57.9 µM), without a hit: at the top dose activity change, negative = inhibition, hits mostly inhibitors; FMDV antiviral cell-based qHTS; AID 1159524; calls by dose curve; tested in HEK293T cells; also: read-out not given here; potency is read from the fitted curve at half-maximal effect; nearly all actives have a fitted effect of over 45% in size
AmpC no deterg = inhibitors of E. coli AmpC beta-lactamase without detergent | AID 485341 | Potency, µM (series often up to 57.1 µM), for inactives: at the highest dose activity change, negative = inhibition, hits mostly inhibitors | actives 0.52% (n = 330,000) | AmpC nitrocefin hydrolysis, absorbance 480 nm, 0.0001% Triton;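 also: potency is read from the fitted curve at half-maximal effect; plate controls were no compound for no effect and no enzyme for full effect; nearly all actives have a fitted effect of over 20% in size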
Target sequence (P00811 whole entry, looked up): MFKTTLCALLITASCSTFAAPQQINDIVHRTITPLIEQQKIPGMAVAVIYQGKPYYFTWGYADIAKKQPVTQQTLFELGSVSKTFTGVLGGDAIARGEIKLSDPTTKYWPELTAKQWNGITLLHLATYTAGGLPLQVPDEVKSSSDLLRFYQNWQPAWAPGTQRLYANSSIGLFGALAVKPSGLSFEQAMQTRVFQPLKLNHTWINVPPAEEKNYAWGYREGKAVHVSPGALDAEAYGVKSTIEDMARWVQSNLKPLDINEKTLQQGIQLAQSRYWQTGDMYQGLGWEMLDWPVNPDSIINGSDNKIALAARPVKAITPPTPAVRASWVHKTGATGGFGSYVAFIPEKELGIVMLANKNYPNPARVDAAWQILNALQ
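20 mM phosphate pH 7.0 + 0.01% (detergent screen) or 0.0001% Triton X-100; 5.3 nM AmpC reagent; cpd preinc 15 min RT; nitrocefin (800 uM stock) to start; A480 q20 s × 4 min; Activity was normalised to no-enzyme and no-compound control wells.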
AmpC inh detg = blocks E. coli AmpC beta-lactamase in detergent assay | Potency, µM (highest dose often 114 µM), inactives show at the highest dose activity change, negative = inhibition, hits mostly inhibitors | P00811 | actives 0.041% (n = 370,000) | AmpC hydrolysis of nitrocefin, absorbance 480 nm, 0.01% Triton;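 also: potency is read from the fitted curve at half-maximal effect; 0% = no-compound wells and -100% = no-enzyme wells; nearly all actives have a fitted effect of over 25% in size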
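20 mM phosphate pH 7.0 + 0.01% (detergent screen) or 0.0001% Triton X-100; 5.3 nM AmpC reagent; cpd preinc 15 min RT; nitrocefin (800 uM stock) to start; A480 q20 s × 4 min; Activity was normalised to no-enzyme and no-compound control wells.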
An asterisk follows results filed as active; ! = repeats disagree; [ ] = remark or other dose. Unless noted, calls follow the shape of the dose curve; as a rule, active = well fitted curve in the direction sought with a large enough effect; inconclusive = small, poorly fitted or top-dose-only effect, or another doubt; inactive = no such curve, though single readings can be large; an effect the other way counts as inactive or inconclusive. Unless noted, % is scaled to controls: 0 for no effect and ±100 for the full control effect.

Cc1c(CN2CCOc3ccc(C(C)(O)COc4ccccc4)cc3C2)cnn1C (stereo not drawn) was read as FMDV inh -12.5%.
`CN(Cc1ccc(OC(F)F)cc1)C(=O)c1ccccc1Sc1ccccc1C#N` gave HCMV inh -68.8*, HCV inhibitor inconclusive and FMDV inh -16.6%.
O=C(NC1CCCCC1)Oc1cc2oc(=O)sc2cc1Cl was read as HCMV inh -19.9, HCV inhibitor -5.8%, FMDV inh 25.1µM*, AmpC no deterg -20.3% and AmpC inh detg 1.1%.
Screening Cc1cccc(CNc2nc(-c3ccc(C(=O)N(C)C)cc3)nc3ccccc23)c1 returned FMDV inh 3.0%.
`Cc1ccc(C)c(N2CCN(C(=O)C3CCCN(S(=O)(=O)c4ccc5c(c4)oc(=O)n5C)C3)CC2)c1` (stereo not drawn) gave HCMV inh -27.1, FMDV inh 15.8µM* and AmpC inh detg 11.2%.
COC(=O)c1ccccc1NC(=O)CCn1c(=O)oc2ccccc21 was read as HCMV inh 22.4, HCV inhibitor -12.6%, FMDV inh -2.5%, AmpC no deterg -8.1% and AmpC inh detg 2.8%.
`CCOC(=O)c1c(/N=C/c2ccc(O)cc2O)sc2c1CCC2` gave HCV inhibitor 3.4%, AmpC no deterg 10µM* and AmpC inh detg -8.3%.
For Cc1nnc(NC(=O)CSc2nnc(Cc3cccn3C)n2C)s1 the results were HCMV inh 12.4, HCV inhibitor 9.8%, FMDV inh 3.1%, AmpC no deterg 31.6µM* and AmpC inh detg 5.4%.
For O=C(Nc1ccc(Cl)cc1)Nc1cc([N+](=O)[O-])ccc1F the results were HCMV inh -78.8*, HCV inhibitor -1.5%, FMDV inh -8.7%, AmpC no deterg -10.4% and AmpC inh detg -9.7%.
Screening CCOC(=O)c1cc(C#N)c(N2CCN(c3ccccn3)CC2)nc1-c1ccccc1 returned HCMV inh -28.7, HCV inhibitor inconclusive, FMDV inh -17.2%, AmpC no deterg -12.2% and AmpC inh detg -8.5%.
Screening Cc1ccc(C(=O)Nc2ccc3c(c2)N(C)C(=O)c2ccccc2S3)cc1F returned HCMV inh -91.5*, FMDV inh inconclusive and AmpC inh detg 11.3%.
`COc1cc(NC(=O)C2CCN(S(=O)(=O)c3ccc4c(c3)oc(=O)n4C)CC2)cc(OC)c1` gave HCMV inh -14.6, FMDV inh -15.3% and AmpC inh detg 14.3%.
CC(=O)Nc1ccc(NC(=O)c2cc3sccc3n2Cc2ccc(Cl)cc2)cc1 was read as HCMV inh 18.8, FMDV inh -9.6% and AmpC inh detg 6.9%.
For COc1ccc(S(=O)(=O)N2CCCCC2)cc1NS(=O)(=O)c1ccc(CNC(C)=O)cc1 the results were HCMV inh 35.4, HCV inhibitor 9.5%, FMDV inh 14.6% and AmpC no deterg -1.4%.
CCOC(=O)N1CCC(NC(=O)c2cc(C(=O)NC3CCCC3)ccc2CO)CC1 was read as HCMV inh 25.4, HCV inhibitor 4.7%, FMDV inh 0.0%, AmpC no deterg 0.708µM* and AmpC inh detg inconclusive.
Cn1c(=O)c2c(nc(Sc3nc4ccccc4n3CC(=O)N3CCCCC3)n2C)n(C)c1=O was read as HCMV inh -62.9*, HCV inhibitor -0.8%, FMDV inh 10.0%, AmpC no deterg 1.0% and AmpC inh detg -9.8%.
Screening COc1ccc(NC(=O)c2ccc3c(c2)c(C)c(C)n3Cc2ccc(F)cc2)c(OC)c1 returned HCMV inh active, FMDV inh -11.7% and AmpC inh detg 7.1%.
For CCN(C(=O)c1cccc(S(=O)(=O)N2CCc3ccccc32)c1)C1CCS(=O)(=O)C1 (stereo not drawn) the results were HCMV inh -18.0, HCV inhibitor 1.4%, FMDV inh -10.0%, AmpC no deterg 32.0% and AmpC inh detg 1.8%.
